In PubChem BioAssay (NCATS):
Records with an inconclusive call do not appear. A call without a number means that no potency is given here. Active and inactive are the calls of the source. Unless noted, calls come from the whole dose curve; as a rule, active = well fitted curve in the direction sought with a large enough effect; inconclusive = small, poorly fitted or top-dose-only effect, or another doubt; inactive = no such curve, though single readings can be large; an effect the other way counts as inactive or inconclusive.

Assays:
[1] = AP1 Signaling Pathway (AID 357; active = well fitted curve in either direction with a large enough effect, not every such curve was filed as active;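 note: ME-180 reporter cells stimulated with EGF at its EC50 level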); conditions: ME-180 AP-1-bla reporter, EGF-induced, beta-lactamase ratio, 5 h; at 38 µM (top of the series)
In short: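 Titration-series screen for positive or negative modulators of EC50 EGF-induced signaling in ME-180 cells carrying an AP-1-driven beta-lactamase reporter. After 5 hours at 37 degrees Celsius, CCF4 460nm/530nm emission ratio gave %Activity; AC50 values derived.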

[2] = biological target: Cytochrome P450 1A2 (Homo sapiens) (UniProt P05177); assay: p450-cyp1a2 (AID 410; calls by dose curve; note: potency is the fitted concentration of half-maximal effect)
In short: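 20nM CYP1A2 with 100uM Luciferin-ME (at Km) in 100mM KPO4; compound preincubated 10 min, NADPH regeneration added, 60 min at room temperature. Luciferin quantified by luminescence after detection reagent; normalized to 57 uM furafylline.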

[3] = NFAT Signaling Pathway (AID 444; active = well fitted curve in either direction with a large enough effect, not every such curve was filed as active;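 note: carbachol stimulus at about its EC50 of 1 µM final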); conditions: Jurkat NFAT-bla M1, carbachol, beta-lactamase ratio, 5 h; at 38 µM (top of the series)
In short: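 Jurkat cells with NFAT-driven β-lactamase reporter and co-expressed M1 receptor, stimulated with carbachol (final 1 uM, ~EC50), compound titration, 5 h at 37 °C. CCF4 loaded 1 h at RT; 460/530 nm ratio gave %activity and AC50.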

[4] = Stat Signaling Pathway (AID 446; active = well fitted curve in either direction with a large enough effect, not every such curve was filed as active;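 note: ME-180 cervical cancer cells given 40 pM IL-6 alongside compound; SIE-controlled beta-lactamase reporter measured as 460/530 nm FRET emission ratio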); conditions: ME-180 SIE beta-lactamase reporter, IL-6 stimulated, 5 h; at 38 µM (top of the series)
In short: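 Reporter line: ME-180 cervical carcinoma, SIE-beta-lactamase. Treatment: compound with 40 pM IL-6, 5 hrs, 37 C, in low-serum OPTI-MEM with 10 mM HEPES pH 7.3. Detection: 460/530 nm fluorescence.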

[5] = biological target: Glucocorticoid receptor (Homo sapiens) (UniProt P04150); assay: GR-GFP Redistribution (AID 450;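 active = compounds whose dose series gives a full or clear partial fitted curve of increased nuclear translocation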; note: potency is the fitted concentration of half-maximal effect); conditions: U2OS GR-GFP nuclear translocation, laser cytometry, 2 h
[6] = biological target: Glucocorticoid receptor (Homo sapiens) (UniProt P04150); assay: GR-EFC Redistribution (AID 451; calls by dose curve; note: potency is the fitted concentration of half-maximal effect); conditions: CHO-K1 GR-EFC translocation, beta-gal luminescence, 2 h
In short: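 CHO-K1 cells expressing nuclear EA and GR-ED fragments of b-gal; compounds titrated up to 46 uM final, 2 h at 37 C. GR nuclear translocation read as complemented b-gal luminescence after 1 h RT detection.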

[7] = biological target: Mitogen-activated protein kinase 10 (Mus musculus) (UniProt Q61831); assay: JNK3 AlphaScreen Assay (AID 530; active = well fitted curve in either direction with a large enough effect, not every such curve was filed as active;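 note: kinase came from lysate of stimulated human HepG2 cells; signal reports phosphorylation of biotinylated GST-cJun 1-79 at Ser73 with 10 µM ATP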)
In short: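 Pre-activated (IL-1β/TNFα) JNK3 in HepG2 lysates phosphorylates biotin-GST-cJun(1-79), 10 uM ATP; anti-phospho-cJun(Ser73) AlphaScreen read at room temperature, pH 7.6 Tris buffer. Compounds pre-incubated 15 min as titrations.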

[8] = biological target: 3',5'-cyclic-AMP phosphodiesterase 4B (Homo sapiens) (UniProt Q07343); assay: qHTS Assay for Inhibitors of PDE-IV (AID 607; active = well fitted activation curve with a large enough effect in the main read-out, with a control signal flat, not every such curve was filed as active)
In short: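 Cell-based read-out of cAMP via a modified cyclic nucleotide-gated channel and membrane potential dye (535/590 nm) in HEK293 cells expressing PDE4 endogenously. Compounds tested up to 22.9 uM final; 100 uM RO 20-1724 reference.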

[9] = biological target: Guanine nucleotide-binding protein G(i) subunit alpha-1 (Homo sapiens) (UniProt P63096); assay: qHTS Assay for Inhibitors of RGS12 GoLoco Motif Activity (Green Fluorophore) (AID 879);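 note: negative values mean loss of peptide binding seen as reduced polarization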
In short: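 Fluorescence polarization assay: 50 nM Gαi1 with 10 nM FITC-labeled RGS12 GoLoco peptide in 10 mM Tris pH 7.5, 150 mM NaCl, 0.1 mM GDP, 0.05% NP40, 10 min at room temperature with compound.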

[10] = biological target: Cytochrome P450 3A4 (Homo sapiens) (UniProt P08684); assay: qHTS Assay for Activators of Cytochrome P450 3A4 (AID 885); note: nearly all actives have a fitted effect of over 65% in size
In short: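 Signal was normalized against complete inhibition by 57 uM ketoconazole. The reaction used 20nM CYP3A4 with 25uM Luciferin-PPXE, 10-min compound preincubation and a 60-min NADPH-supported step at RT.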

[11] = biological target: Muscarinic acetylcholine receptor M1 (Rattus norvegicus) (UniProt P08482); assay: qHTS Assay for Antagonists of Acetylcholine Muscarinic M1 Receptor: Kinetic Measurement of Intracellular Calcium Response (AID 943); note: nearly all actives have a fitted effect of over 75% in size
In short: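 CHO cells expressing rat M1 receptor, Fluo-4 loaded, preincubated 10 min with compound, then stimulated with EC80 carbachol (100 nM final). Kinetic calcium fluorescence over 4 min; response taken as peak over basal signal.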

[12] = biological target: Pyruvate kinase (Leishmania mexicana) (UniProt Q27686); assay: qHTS Validation Assay for Inhibitors of Leishmania Mexicana Pyruvate Kinase (AID 945)
In short: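 Eight-point qHTS titrations in triplicate, data normalized to DMSO neutral control. Reaction: 0.2 nM LmPYK E451W mutant, 0.5 mM PEP, 0.1 mM ADP, 7 mM MgCl2, pH 7.2, one hour at room temperature; luminescent ATP detection.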

[13] = biological target: Pyruvate kinase PKM (Homo sapiens) (UniProt P14618); assay: qHTS Assay for Activators of Human Muscle Pyruvate Kinase (AID 954; active = well fitted curve in the direction sought with a large enough effect, not every such curve was filed as active)
In short: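 Human PKM2 activity is measured as ATP generation, detected by luciferase-coupled luminescence. The enzyme (0.1 nM) acts on 0.5 mM PEP and 0.1 mM ADP for 1 h at ambient temperature; data are normalized to uninhibited and full-inhibition wells.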

[14] = biological target: alpha-glucosidase (Oryza sativa, rice) (UniProt Q653V4); assay: Counterscreen for Glucocerebrosidase Inhibitors: qHTS Assay for Rice alpha-Glucosidase at pH 5.0 (AID 997)
In short: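 Rice alpha-glucosidase (4 nM final) with 400 uM 4-methylumbelliferyl-alpha-D-glucopyranoside in citrate buffer pH 5.0, 20 min at room temperature, stopped at pH 10; fluorescence 365/440 nm, compounds 0.7 nM–77 uM, AC50 from Hill fits.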

[15] = Validation of Assay for Modulators of Lamin A Splicing (AID 1459; active = well fitted curve in the direction sought with a large enough effect in the signal ratio; the % refers to the signal ratio;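 note: cells exposed to compound for two days before reading; ratio rise marks activators and ratio drop marks inhibitors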)
In short: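 Splicing correction is reported by an EGFP-containing lamin A minigene in stably transfected S3 HeLa cells, while DsRed2 controls for viability and nonspecific signal. Cells are exposed to compounds for 48 hrs before the GFP over RFP ratio is taken.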

[16] = qHTS Assay for Lipid Storage Modulators (AID 1519; calls by dose curve); conditions: Drosophila S3 cells, BODIPY lipid droplet/cell ratio, laser cytometry, cells loaded with oleic acid
In short: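 Cells seeded at 5,000 per well were treated with compounds over a concentration series and loaded with oleic acid (400 uM, as added). Lipid droplet fluorescence (488 nm excitation, 500-530 nm channel) was read by laser-scanning cytometry and normalized to 20 uM Triacsin C.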

Glucocorticoid receptor (Homo sapiens), sequence (P04150 whole entry, looked up, the tested form may be a part): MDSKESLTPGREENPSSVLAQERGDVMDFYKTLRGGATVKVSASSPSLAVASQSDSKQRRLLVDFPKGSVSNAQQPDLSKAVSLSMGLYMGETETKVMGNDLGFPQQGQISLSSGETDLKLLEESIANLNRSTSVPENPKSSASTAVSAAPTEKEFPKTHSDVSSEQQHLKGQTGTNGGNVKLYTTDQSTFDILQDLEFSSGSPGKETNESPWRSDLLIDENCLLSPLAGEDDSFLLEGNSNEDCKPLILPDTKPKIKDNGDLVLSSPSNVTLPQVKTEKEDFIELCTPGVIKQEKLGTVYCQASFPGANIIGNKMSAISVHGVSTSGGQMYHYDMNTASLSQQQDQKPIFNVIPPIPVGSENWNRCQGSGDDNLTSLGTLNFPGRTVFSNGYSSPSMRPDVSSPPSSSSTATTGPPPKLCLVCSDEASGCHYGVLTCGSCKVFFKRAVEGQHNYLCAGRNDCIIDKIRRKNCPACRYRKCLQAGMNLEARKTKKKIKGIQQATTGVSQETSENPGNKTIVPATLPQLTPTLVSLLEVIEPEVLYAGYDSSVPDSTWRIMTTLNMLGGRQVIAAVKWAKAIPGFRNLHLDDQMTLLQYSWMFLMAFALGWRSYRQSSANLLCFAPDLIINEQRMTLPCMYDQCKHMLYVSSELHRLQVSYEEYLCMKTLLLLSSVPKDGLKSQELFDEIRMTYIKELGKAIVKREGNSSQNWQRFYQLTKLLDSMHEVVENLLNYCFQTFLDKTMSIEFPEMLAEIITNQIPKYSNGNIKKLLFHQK
Pyruvate kinase PKM (Homo sapiens), sequence (P14618 whole entry, looked up): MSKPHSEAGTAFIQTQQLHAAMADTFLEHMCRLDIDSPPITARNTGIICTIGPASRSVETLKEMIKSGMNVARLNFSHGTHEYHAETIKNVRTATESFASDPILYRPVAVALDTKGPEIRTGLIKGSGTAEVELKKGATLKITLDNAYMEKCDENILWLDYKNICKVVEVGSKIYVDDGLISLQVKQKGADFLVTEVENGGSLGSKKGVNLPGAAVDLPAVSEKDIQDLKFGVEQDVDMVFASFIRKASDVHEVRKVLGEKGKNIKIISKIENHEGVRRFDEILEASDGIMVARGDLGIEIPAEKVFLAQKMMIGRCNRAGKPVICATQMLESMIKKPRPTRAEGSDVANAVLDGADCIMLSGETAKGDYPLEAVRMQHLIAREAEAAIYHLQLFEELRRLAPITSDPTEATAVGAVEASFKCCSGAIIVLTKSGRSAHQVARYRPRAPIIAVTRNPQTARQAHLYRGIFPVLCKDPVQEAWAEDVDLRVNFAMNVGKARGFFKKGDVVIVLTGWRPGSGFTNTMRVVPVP
Cytochrome P450 3A4 (Homo sapiens), sequence (P08684 whole entry, looked up): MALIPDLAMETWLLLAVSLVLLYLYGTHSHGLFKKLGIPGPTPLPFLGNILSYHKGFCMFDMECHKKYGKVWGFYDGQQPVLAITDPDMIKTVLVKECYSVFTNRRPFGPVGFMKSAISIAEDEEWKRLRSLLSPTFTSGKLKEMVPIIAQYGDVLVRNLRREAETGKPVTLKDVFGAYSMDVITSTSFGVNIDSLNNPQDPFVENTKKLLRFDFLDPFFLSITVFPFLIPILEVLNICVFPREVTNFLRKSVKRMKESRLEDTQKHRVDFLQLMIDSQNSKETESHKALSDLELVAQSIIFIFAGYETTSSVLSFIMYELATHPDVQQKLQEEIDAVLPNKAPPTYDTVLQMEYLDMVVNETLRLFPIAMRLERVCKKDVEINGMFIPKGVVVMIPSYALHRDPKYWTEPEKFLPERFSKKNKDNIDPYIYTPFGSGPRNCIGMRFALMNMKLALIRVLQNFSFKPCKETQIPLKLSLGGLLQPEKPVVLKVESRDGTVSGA
Cytochrome P450 1A2 (Homo sapiens), sequence (P05177 whole entry, looked up): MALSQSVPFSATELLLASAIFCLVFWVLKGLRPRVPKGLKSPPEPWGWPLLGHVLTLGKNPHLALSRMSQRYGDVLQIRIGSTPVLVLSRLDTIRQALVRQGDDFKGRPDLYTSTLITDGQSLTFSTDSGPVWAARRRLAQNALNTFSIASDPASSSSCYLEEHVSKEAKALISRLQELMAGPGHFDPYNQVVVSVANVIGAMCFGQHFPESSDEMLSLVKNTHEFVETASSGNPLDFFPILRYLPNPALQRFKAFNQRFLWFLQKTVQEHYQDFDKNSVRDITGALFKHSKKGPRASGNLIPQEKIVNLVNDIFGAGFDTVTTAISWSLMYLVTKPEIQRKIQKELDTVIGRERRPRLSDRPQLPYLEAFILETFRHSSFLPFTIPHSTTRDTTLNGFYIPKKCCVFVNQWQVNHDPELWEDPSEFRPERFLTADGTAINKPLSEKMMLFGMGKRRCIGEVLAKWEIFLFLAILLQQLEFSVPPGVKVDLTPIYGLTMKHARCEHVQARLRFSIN
3',5'-cyclic-AMP phosphodiesterase 4B (Homo sapiens), sequence (Q07343 whole entry, looked up): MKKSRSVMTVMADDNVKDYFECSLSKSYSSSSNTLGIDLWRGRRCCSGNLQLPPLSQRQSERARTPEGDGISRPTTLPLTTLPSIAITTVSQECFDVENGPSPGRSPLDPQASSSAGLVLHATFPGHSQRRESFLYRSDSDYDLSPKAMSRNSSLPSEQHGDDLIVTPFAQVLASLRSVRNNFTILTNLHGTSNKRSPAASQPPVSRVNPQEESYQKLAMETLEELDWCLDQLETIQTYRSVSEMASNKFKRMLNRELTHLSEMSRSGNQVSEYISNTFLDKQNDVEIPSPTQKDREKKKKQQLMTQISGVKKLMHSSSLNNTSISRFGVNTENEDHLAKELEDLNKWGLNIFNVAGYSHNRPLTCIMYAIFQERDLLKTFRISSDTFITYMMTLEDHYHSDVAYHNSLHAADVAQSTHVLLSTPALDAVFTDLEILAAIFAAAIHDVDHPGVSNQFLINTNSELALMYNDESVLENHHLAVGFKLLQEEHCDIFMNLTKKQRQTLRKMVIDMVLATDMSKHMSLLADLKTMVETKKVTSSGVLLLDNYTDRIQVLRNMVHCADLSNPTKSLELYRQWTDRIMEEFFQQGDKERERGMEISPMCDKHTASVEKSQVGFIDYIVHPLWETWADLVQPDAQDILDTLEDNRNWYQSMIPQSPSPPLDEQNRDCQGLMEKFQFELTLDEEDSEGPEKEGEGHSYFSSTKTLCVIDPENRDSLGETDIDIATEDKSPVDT
Muscarinic acetylcholine receptor M1 (Rattus norvegicus), sequence (P08482 whole entry, looked up): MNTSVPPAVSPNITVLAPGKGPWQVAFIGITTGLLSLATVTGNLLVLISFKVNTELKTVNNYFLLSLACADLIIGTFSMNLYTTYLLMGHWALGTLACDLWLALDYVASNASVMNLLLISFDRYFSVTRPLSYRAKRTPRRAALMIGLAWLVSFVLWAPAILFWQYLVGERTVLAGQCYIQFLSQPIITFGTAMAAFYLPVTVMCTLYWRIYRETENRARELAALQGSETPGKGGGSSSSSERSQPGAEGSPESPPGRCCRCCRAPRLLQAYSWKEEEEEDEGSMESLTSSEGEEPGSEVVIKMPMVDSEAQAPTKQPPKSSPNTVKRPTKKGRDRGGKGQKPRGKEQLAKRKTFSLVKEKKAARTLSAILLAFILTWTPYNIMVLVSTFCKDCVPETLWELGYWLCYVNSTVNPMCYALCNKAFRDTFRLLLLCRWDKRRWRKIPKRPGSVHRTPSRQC
Guanine nucleotide-binding protein G(i) subunit alpha-1 (Homo sapiens), sequence (P63096 whole entry, looked up): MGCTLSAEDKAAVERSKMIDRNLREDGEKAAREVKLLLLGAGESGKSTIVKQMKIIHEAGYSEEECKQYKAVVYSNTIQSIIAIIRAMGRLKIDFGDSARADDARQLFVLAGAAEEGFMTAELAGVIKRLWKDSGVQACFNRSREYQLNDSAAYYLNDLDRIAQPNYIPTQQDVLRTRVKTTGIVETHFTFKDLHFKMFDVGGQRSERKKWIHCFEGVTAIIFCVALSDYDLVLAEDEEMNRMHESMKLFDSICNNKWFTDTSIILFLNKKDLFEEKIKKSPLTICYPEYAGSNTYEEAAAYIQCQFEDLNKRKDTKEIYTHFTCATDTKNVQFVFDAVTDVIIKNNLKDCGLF
Pyruvate kinase (Leishmania mexicana), sequence (Q27686 2-499 E452W): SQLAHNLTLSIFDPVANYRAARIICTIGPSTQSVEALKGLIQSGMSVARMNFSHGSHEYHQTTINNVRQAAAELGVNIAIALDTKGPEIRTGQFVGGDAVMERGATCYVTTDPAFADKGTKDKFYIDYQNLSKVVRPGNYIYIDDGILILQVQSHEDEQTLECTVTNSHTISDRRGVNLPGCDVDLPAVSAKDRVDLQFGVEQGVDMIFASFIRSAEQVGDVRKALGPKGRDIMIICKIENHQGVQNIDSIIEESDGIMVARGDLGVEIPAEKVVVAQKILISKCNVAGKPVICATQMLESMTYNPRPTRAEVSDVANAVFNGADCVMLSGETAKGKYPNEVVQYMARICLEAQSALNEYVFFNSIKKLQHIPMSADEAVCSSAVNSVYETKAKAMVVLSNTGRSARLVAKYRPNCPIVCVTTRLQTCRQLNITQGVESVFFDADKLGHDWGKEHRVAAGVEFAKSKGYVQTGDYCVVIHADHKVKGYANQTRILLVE

## Cn1cnc2c(NC3CCCC3)ncnc21
[1]
  activity change, negative = inhibition: -18% (inactive)
[2]
  Potency: 12.6 µM (active)
[3]
  activity change, negative = inhibition: -0.777% (inactive)
[4]
  activity, negative = inhibition: 11.1% (inactive)
[5]
  Potency: > 46 µM (inactive)
[6]
  Potency: > 46 µM (inactive)
[7]
  Potency: inactive
[8]
  Potency: inactive
[9]
  outcome: inactive
[10]
  Potency: inactive
[11]
  Potency: inactive
[12]
  Potency: inactive
[13]
  outcome: inactive
[14]
  outcome: inactive
[15]
  outcome: inactive
[16]; at 57.5 µM (top of the series)
  activity change, negative = inhibition: -0.311% (inactive)
[16]; measured here: cell count channel max response
  max response: -17.7%
[16]; measured here: lipid channel max response
  max response: -21%
